Our source for the Potency and outcome values is PubChem BioAssay (Tox21).

The target in test [1] is Luciferin 4-monooxygenase (Photinus pyralis) (UniProt P08659). Description: qHTS assay to identify small molecule inhibitors of firefly luciferase (AID 1224835). Further: series mostly up to about 120 µM; nearly all actives have a fitted effect of over 25% in size. In short, it runs like this: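 Quantitative HTS format; KM concentrations of both substrates. Purified P. pyralis FLuc activity quantified from luminescence images.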
For orientation: Quantitative high-throughput screening tests each substance at several concentrations.

Test [2] can be described thus: qHTS assay to identify small molecule agonists of the constitutive androstane receptor (CAR) signaling pathway - cell viability counter screen (AID 1224836). Further: series mostly up to about 92 µM; nearly all actives have a fitted effect of over 45% in size. In short, it runs like this: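 Multiplexed viability check: HepG2-CYP2B6-hCAR cells, 15-point compound dosing, 0.75 uM PK11195 final, 23 h at 37 C, CellTiter-Fluor fluorescence.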
The nature of test [3]: qHTS assay to identify small molecule antagonists of the constitutive androstane receptor (CAR) signaling pathway - cell viability counter screen (AID 1224837). Further: series mostly up to about 92 µM; nearly all actives have a fitted effect of over 45% in size. A digest of the protocol: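 To flag cytotoxic false antagonists, HepG2 hCAR/CYP2B6-2.2kb cells were treated 23 hr with 15-concentration compound series and 50 nM CITCO at 37 C/5% CO2; CellTiter-Fluor fluorescence was the measured end point.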

For test [4], the target named is Nuclear receptor subfamily 1 group I member 3 (Homo sapiens) (UniProt Q14994). Description: qHTS assay to identify small molecule agonists of the constitutive androstane receptor (CAR) signaling pathway (AID 1224839).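 Further: HepG2 cells stably carrying human CAR and a CYP2B6 luciferase reporter; series mostly up to about 92 µM; nearly all actives have a fitted effect of over 15% in size.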 A digest of the protocol:
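Using human hepatoma HepG2 cells engineered with hCAR and a CYP2B6-2.2kb reporter, 15-concentration compound series were incubated 24 h alongside PK11195 at 0.75 uM final, with luminescence quantified afterwards.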

Test [5] in a line: qHTS assay to identify small molecule antagonists of the estrogen related receptor signaling pathway with the pleiotropic PPARgamma coactivator (PGC) from Tox21 10K library - cell viability counter screen (AID 1224840; active means well fitted cell-killing curve with a large enough effect in the repeat runs, not every such curve was filed as active; further: nearly all actives have a fitted effect of over 40% in size). A digest of the protocol: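 Seeded PGC/ERR cells (2,000/well, 6 h, 37 C/5% CO2) get compound by pin tool; 17.5 h incubation at 37 C; CellTiter-Fluor added, 30 min, fluorescence measured.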

Test [6] deals with Thyrotropin receptor (Homo sapiens) (UniProt P16473). Kind of test: qHTS assay to identify small molecule agonists of the thyroid stimulating hormone receptor (TSHR) signaling pathway (AID 1224843; calls by dose curve; further: nearly all actives have a fitted effect of over 45% in size). In short, it runs like this:
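Compounds are titrated over 15 concentrations, in triplicate, onto TSHR-HEK293 cells seeded at 800/well. Plates sit 30 min at room temperature before cAMP-d2 and anti-cAMP cryptate are added; signal is read after a further hour.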

A short description of test [7]: qHTS assay to identify small molecule agonists of the hypoxia (HIF-1) signaling pathway - cell viability counter screen (AID 1224844; calls by dose curve; further: nearly all actives have a fitted effect of over 50% in size). A digest of the protocol: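 HRE-bla ME-180; 0.5% dFBS; cpd 17 h, 37C, 5% CO2; CellTiter-Glo lum., 30 min RT, post-FRET read, same wells.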
The nature of test [8]: qHTS assay to identify small molecule agonists of H2AX (AID 1224845; active means well fitted activation curve with a large enough effect in the signal ratio in the repeat runs, not every such curve was filed as active; the % refers to the signal ratio). A digest of the protocol: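 Wild-type CHO-K1 cells plated overnight, then exposed 3 hr at 37C to compounds at 15 concentrations (0.76% DMSO). Lysed, then HTRF anti-pH2AX(S139)-cryptate/anti-H2AX-d2 detection after 24 hr at room temperature; emissions 665 and 620 nm.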
Test [9] can be described thus: qHTS assay to identify small molecule agonists of the hypoxia (HIF-1) signaling pathway (AID 1224846; active means well fitted activation curve with a large enough effect in the signal ratio in the repeat runs, not every such curve was filed as active; the % refers to the signal ratio). In short, it runs like this:
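Reporter induction in HRE-bla ME-180 cells is taken as agonism: cells sit 5 hrs after plating, receive compounds or DMSO only, incubate 17 hrs at 37C under 5% CO2, and are loaded with CCF4-AM for beta-lactamase FRET measurement.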

The nature of test [10]: qHTS assay to identify small molecule agonists of H2AX - cell viability counter screen (AID 1224847; calls by dose curve; further: top concentration of the series differs between compounds; nearly all actives have a fitted effect of over 30% in size). In short, it runs like this: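 After overnight plating of 1000 CHO-K1 cells per well, a 15-concentration compound series was applied for 3 hr at 37C. Luminescence from CellTiter-Glo, read following 30 min at room temperature, reflected cell viability.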
A short description of test [11]: qHTS RealTime-Glo MT Cell Viability Assay in HepG2 cells - 24 hour (AID 1224867). Further: nearly all actives have a fitted effect of over 50% in size. A digest of the protocol:
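HepG2 cells (600/well) were dispensed with RealTime-Glo reagents, incubated 5 h at 37 °C, then treated with compounds in DMSO for up to 40 h. Nonlytic NanoLuc luminescence reflecting viable cells was read at each stated time point.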

Test [12] is described as follows: qHTS RealTime-Glo MT Cell Viability Assay in HEK293 cells - 32 hour (AID 1224868). Further: top concentration of the series differs between compounds; nearly all actives have a fitted effect of over 50% in size. A digest of the protocol: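 HEK293 cells seeded with NanoLuc/prosubstrate reagent, rested 5 h at 37 C, then dosed and kept at 37 C up to 40 h. Nonlytic real-time luminescence from viable cells read at 0, 8, 16, 24, 32 and 40 h.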
The nature of test [13]: A CellTox Green Cytotoxicity Assay to monitor cytotoxicity in HEK293 cells - 0 hour (AID 1224869). Further: nearly all actives have a fitted effect of over 50% in size. In short, it runs like this:
(§1)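 Tox21 screen in HEK293: membrane-impermeant cyanine dye fluoresces on binding dead-cell DNA; compound pinned 5 h post-seeding, plates held at 37 C, signal read repeatedly through 40 h.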

Test [14] can be described thus: qHTS RealTime-Glo MT Cell Viability Assay in HepG2 cells - 40 hour (AID 1224870). Further: nearly all actives have a fitted effect of over 50% in size. In short, it runs like this:
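HepG2 cells mixed with RealTime-Glo MT reagents (NanoLuc plus cell-permeant prosubstrate) were seeded at 600 cells/well, incubated 5 h at 37 C/5% CO2, then pinned with compounds in DMSO; nonlytic luminescence tracked viability during 40 h treatment.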

A short description of test [15]: qHTS assay to identify small molecule agonists of the estrogen related receptor signaling pathway with the pleiotropic PPARgamma coactivator (PGC) from Tox21 10K library (AID 1224842). Further: nearly all actives have a fitted effect of over 15% in size. A digest of the protocol: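 PGC/ERR reporter cells (NTP line) were seeded 2,000 per well, rested 6 h at 37 C/5% CO2, then pin-dosed with compounds in DMSO for 18 h at 37 C; luciferase read by One-Glo luminescence after 30 min at room temperature.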

Test [16] in a line: qHTS assay to identify small molecule antagonists of the estrogen related receptor (ERR) signaling pathway from Tox21 library (AID 1224848). Further: nearly all actives have a fitted effect of over 50% in size. A digest of the protocol: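 First, 2,000 ERR cells per well were plated and held 6 h at 37 C/5% CO2. Next, compounds in DMSO were pinned in and left 18 h at 37 C. Finally, ONE-Glo was added and luminescence read after 30 min at room temperature.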

A short description of test [17]: qHTS assay to identify small molecule agonists of the estrogen related receptor (ERR) signaling pathway from Tox21 library (AID 1224849; calls by dose curve; further: nearly all actives have a fitted effect of over 15% in size). In short, it runs like this: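 Tox21 compounds tested for ERR agonism in an NTP reporter cell line: 18 h treatment at 37 C, then ONE-Glo luminescence.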
A short description of test [18]: A CellTox Green Cytotoxicity Assay to monitor cytotoxicity in HEK293 cells - 40 hour (AID 1224871). Further: nearly all actives have a fitted effect of over 45% in size. In short, it runs like this:
as §1

A short description of test [19]: qHTS assay to identify small molecule antagonists of the estrogen related receptor signaling pathway with the pleiotropic PPARgamma coactivator (PGC) from Tox21 10K library (AID 1224841; call rule not given here; further: potency means the concentration at half of the fitted maximal effect). A digest of the protocol: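 Test chemicals dissolved in DMSO were applied to pre-incubated (6 h) PGC/ERR cells at 2,000 cells/well for an 18 h, 37 C treatment; reporter luminescence was then read using One-Glo.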

Records with an inconclusive call do not appear. Calls of active or inactive are those of the source. Unless noted, the call rests on the fitted dose curve; in most records, active means well fitted curve in the direction sought with a large enough effect in the repeat runs; inconclusive means weak or mixed curves; inactive means no such curve, though single readings can be large; an effect the other way counts as inactive or inconclusive.

Nuclear receptor subfamily 1 group I member 3 (Homo sapiens), sequence (Q14994 whole entry, looked up): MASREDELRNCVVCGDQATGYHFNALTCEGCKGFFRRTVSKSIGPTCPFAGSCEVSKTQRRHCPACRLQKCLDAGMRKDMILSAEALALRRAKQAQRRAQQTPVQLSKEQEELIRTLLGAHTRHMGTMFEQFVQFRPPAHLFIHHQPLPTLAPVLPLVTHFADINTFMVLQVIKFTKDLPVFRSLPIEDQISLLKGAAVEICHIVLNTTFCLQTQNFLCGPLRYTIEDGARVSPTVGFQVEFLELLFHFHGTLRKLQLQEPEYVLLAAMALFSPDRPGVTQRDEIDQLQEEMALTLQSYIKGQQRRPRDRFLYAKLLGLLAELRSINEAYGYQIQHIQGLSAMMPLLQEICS
Thyrotropin receptor (Homo sapiens), sequence (P16473 whole entry, looked up): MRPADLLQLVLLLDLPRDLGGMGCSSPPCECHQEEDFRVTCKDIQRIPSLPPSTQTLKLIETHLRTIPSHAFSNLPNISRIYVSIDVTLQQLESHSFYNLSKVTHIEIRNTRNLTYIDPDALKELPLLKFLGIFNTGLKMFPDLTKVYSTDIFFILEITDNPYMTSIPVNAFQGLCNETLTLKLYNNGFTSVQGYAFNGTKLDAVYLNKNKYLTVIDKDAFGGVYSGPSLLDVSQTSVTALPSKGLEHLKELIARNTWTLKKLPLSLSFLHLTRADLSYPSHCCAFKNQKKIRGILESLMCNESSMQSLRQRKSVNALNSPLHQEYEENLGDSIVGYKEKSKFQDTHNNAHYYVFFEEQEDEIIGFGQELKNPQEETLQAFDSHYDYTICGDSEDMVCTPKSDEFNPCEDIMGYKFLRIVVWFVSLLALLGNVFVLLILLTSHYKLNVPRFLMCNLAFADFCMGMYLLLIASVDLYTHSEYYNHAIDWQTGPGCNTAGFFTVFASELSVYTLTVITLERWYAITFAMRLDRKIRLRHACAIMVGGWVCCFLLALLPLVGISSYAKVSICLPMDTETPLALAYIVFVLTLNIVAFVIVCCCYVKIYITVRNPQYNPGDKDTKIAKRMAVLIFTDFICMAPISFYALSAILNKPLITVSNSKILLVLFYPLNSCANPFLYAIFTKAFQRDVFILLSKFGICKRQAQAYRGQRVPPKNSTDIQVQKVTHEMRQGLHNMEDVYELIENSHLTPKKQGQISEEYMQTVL
Luciferin 4-monooxygenase (Photinus pyralis), sequence (P08659 whole entry, looked up): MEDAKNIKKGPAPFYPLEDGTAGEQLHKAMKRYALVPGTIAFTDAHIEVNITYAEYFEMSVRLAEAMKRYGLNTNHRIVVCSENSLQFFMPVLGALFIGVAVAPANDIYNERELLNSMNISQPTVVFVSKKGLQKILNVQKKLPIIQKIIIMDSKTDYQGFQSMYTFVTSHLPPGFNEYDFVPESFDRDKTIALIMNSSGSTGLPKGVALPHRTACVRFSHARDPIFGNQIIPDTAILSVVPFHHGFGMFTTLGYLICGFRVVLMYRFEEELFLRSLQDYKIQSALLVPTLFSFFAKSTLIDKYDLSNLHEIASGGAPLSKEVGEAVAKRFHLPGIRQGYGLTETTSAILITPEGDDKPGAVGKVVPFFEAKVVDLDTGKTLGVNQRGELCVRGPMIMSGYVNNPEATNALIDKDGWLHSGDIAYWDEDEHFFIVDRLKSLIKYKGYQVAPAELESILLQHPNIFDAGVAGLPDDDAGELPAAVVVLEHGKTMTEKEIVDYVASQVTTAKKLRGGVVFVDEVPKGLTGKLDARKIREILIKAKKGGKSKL

`O=[N+]([O-])c1cncn1CCN1CCOCC1`: the Potency entry in test [1], in test [4], in test [6], in test [7], in test [8] and in test [12] was “inactive” throughout. In addition, the Potency entry in test [14] was “inactive”. Besides, the call in [2], in test [3], in test [5], in [9], in [10] and in test [11] was inactive. Besides, in [13], the outcome was inactive.

With `CN1[C@@H]2CC[C@H]1CC(OC(=O)C(O)c1ccccc1)C2` (stereo not given in full), the Potency result in test [1], in [4], in test [15], in test [6], in test [8] and in [16] was “inactive” each time. The Potency result in test [12], in test [14] and in test [18] was “inactive” throughout. The compound was classed as inactive in [2], in test [3], in test [5], in [10], in test [17] and in test [11]. For the same compound, the compound was called inactive in [13].

`CC(=O)c1ccccc1[N+](=O)[O-]`: the Potency entry in test [1], in test [4], in [19], in test [15], in test [6] and in test [7] was “inactive” each time. Further, the Potency entry in test [8], in test [16], in test [12], in test [14] and in test [18] was “inactive” each time. For the same compound, the compound was called inactive in [2], in [3], in test [9], in test [10], in [17] and in [11]. The call in [13] was inactive.

Regarding `CCO[Si](OCC)(OCC)c1ccccc1`, the Potency result in test [1], in test [19], in test [15], in test [6], in [7] and in test [8] was “inactive” throughout. In addition, the Potency result in test [16], in test [12] and in test [14] was “inactive” in each case. For the same compound, the compound was called inactive in test [2], in test [3], in test [5], in test [9], in test [17] and in test [11]. Also, the compound was classed as inactive in test [13].

With `CC(=O)C1CCCCC1=O` (stereo not given), the Potency result in test [1], in test [4], in [6], in test [7], in test [8] and in test [12] was “inactive” in each case. Besides, the Potency entry in [14] and in test [18] was “inactive” in each case. The outcome in test [2], in test [3], in test [5], in test [9], in test [11] and in test [13] was inactive.

For `CC(C)=CCC/C(C)=C/C#N`, the Potency result in test [1], in test [4], in test [6], in test [7], in [8] and in test [12] was “inactive” in each case. Besides, the Potency result in [14] and in test [18] was “inactive” throughout. The compound was called inactive in test [2], in test [3], in test [5], in test [9], in test [10] and in test [11]. Besides, the compound was classed as inactive in [13].

Turning to `CO[C@@]1(NC(=O)CSC[C@@H](N)C(=O)O)C(=O)N2C(C(=O)O)=C(CSc3nnnn3C)CS[C@@H]21`, the Potency result in test [1], in test [19], in test [15], in test [6], in test [7] and in test [8] was “inactive” each time. Besides, the Potency result in test [16], in test [12], in [14] and in [18] was “inactive” throughout. Further, the result in test [2], in test [3], in test [5], in test [9], in [10] and in [17] was inactive. For the same compound, the result in test [11] and in test [13] was inactive.

Take `CC(C)(C)C(=O)c1ccccc1`: the Potency result in [1], in test [4], in test [6], in test [7], in test [8] and in test [12] was “inactive” each time. Also, the Potency entry in test [14] and in test [18] was “inactive” throughout. Also, the compound was classed as inactive in [2], in test [3], in [5], in test [9], in test [10] and in test [11]. Further, in test [13], the call was inactive.

For `CC(C)C1CCC(O)CC1` (stereo not given), the Potency entry in test [1], in test [4], in test [6], in test [7], in [8] and in test [12] was “inactive” throughout. Besides, the Potency result in test [14] and in test [18] was “inactive” each time. Besides, the compound was called inactive in [2], in [3], in test [5], in test [9], in test [10] and in [11]. In test [13], the result was inactive.

`CO[Si](C)(OC)c1ccccc1`: the Potency entry in [1], in test [4], in [19], in test [15], in test [6] and in [7] was “inactive” each time. For the same compound, the Potency entry in test [8], in test [16], in test [12], in test [14] and in test [18] was “inactive” each time. For the same compound, the call in test [2], in test [3], in test [9], in test [17], in [11] and in [13] was inactive.

Consider `FB(F)F`, for which the Potency entry in [1], in [15], in [6], in test [7], in [8] and in test [16] was “inactive” throughout. For the same compound, the Potency result in test [12], in test [14] and in [18] was “inactive” in each case. Besides, the compound was classed as inactive in test [2], in test [3], in test [5], in [9], in [10] and in [17]. The compound was classed as inactive in [11] and in test [13]. For the same compound, the Potency in test [19] was 45.4 µM (active).

In the case of `NC(=O)Cc1cccc2ccccc12`, the Potency result in [1], in [4], in test [6], in test [7], in [8] and in [12] was “inactive” each time. The Potency entry in [14] and in test [18] was “inactive” throughout. For the same compound, the result in test [2], in test [3], in test [5], in test [9], in [11] and in test [13] was inactive.

Take `COc1cccc(OC)c1C(=O)N[C@@H]1C(=O)N2[C@@H]1SC(C)(C)[C@@H]2C(=O)O`: the Potency result in test [1], in test [4], in test [6], in test [7], in test [8] and in [12] was “inactive” throughout. The Potency result in test [14] and in [18] was “inactive” in each case. The compound was classed as inactive in [2], in test [3], in test [5], in test [9], in test [10] and in [11]. In [13], the outcome was inactive.

On to `O=S(=O)(O)c1cccc2ccccc12`, for which the Potency result in [1], in test [19], in test [15], in test [16], in test [12] and in [14] was “inactive” throughout. Also, the Potency result in test [18] was “inactive”. The call in test [2], in test [3], in [5], in test [9], in [10] and in test [17] was inactive. The compound was called inactive in test [11] and in test [13].
